Measurements as given in PubChem BioAssay (EPA / NIEHS).
Values joined by “and” are separate entries in the source; they are usually repeats but may differ in a detail not shown here. Equal values may be shown once. Inconclusive results are not listed. More than one record can exist for a structure, and the calls need not agree. Active and inactive are the calls of the source. The calls were made as follows: active = hit-call score of the fitted dose curve at least 0.9, where 1 is the maximum; inconclusive = response in the unintended direction; inactive = score below 0.9.

What follows are molecules tested against Estrogen receptor (Homo sapiens) + Estrogen receptor beta (Homo sapiens) (UniProt P03372+Q92731) (assay: OT_ER_ERaERb_1440: Odyssey Thera (OT) 24-hour HEK293T Protein-Complementation Assay for Estrogen Receptor-alpha/-beta Homodimer (AID 2283356);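 also: heteromer of ER alpha and ER beta binding domains; hits raise reporter fluorescence and both agonists and antagonists give an increase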).
Procedure, shortened: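 Heterodimerisation of ERα (aa 310-547) and ERβ (aa 263-489) ligand binding domains was tracked as fluorescence gain in stably transfected HEK293T cells following 24 h dosing, normalised to DMSO controls.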

Sequence of Estrogen receptor (Homo sapiens) + Estrogen receptor beta (Homo sapiens) (P03372 whole entry, looked up, the tested form may be a part): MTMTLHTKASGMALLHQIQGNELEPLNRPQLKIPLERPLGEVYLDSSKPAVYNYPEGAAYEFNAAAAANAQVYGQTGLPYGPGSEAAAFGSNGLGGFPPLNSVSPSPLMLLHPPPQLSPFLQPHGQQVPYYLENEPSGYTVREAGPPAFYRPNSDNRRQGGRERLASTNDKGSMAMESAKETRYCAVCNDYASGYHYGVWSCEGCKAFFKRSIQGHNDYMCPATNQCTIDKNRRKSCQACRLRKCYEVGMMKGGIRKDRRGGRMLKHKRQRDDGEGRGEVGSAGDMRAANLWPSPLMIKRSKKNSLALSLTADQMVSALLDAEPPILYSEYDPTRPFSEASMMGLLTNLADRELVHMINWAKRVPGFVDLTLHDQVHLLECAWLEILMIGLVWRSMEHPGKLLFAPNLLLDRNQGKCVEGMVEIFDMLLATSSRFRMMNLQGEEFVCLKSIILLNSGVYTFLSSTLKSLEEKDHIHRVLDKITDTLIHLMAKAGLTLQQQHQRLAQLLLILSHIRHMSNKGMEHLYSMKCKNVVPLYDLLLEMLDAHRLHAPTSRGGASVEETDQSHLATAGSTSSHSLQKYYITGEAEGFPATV
Sequence of Estrogen receptor (Homo sapiens) + Estrogen receptor beta (Homo sapiens) (Q92731 whole entry, looked up, the tested form may be a part): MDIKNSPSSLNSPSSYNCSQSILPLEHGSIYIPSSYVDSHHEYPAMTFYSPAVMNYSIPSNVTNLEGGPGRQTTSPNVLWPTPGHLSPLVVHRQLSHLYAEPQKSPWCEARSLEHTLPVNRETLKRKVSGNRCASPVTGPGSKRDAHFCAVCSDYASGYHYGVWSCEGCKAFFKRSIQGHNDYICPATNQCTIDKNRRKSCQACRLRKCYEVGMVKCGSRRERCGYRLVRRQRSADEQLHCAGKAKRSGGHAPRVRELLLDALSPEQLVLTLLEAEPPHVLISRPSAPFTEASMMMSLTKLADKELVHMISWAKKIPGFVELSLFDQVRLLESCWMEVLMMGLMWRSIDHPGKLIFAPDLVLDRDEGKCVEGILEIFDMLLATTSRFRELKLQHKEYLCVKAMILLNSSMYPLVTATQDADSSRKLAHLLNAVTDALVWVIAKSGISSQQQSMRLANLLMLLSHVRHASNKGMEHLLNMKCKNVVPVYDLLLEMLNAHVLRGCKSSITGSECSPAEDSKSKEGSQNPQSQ

| Compound | outcome |
| --- | --- |
| CC(C)(C)C1CCC(O)CC1 (centres undefined) | inactive |
| CCCCCCCCCCO[C@@H]1O[C@H](CO)[C@@H](O)[C@H](O)[C@H]1O | inactive |
| CN(C)C(=O)Nc1ccccc1 | inactive |
| CNC(=C[N+](=O)[O-])NCCSCc1ccc(CN(C)C)o1 | inactive |
| CC(C)CCCC(C)(C)O | inactive |
| NC(=O)c1cccnc1 | inactive |
| CN(C)C | inactive |
| NCCN1CCNCC1 | inactive |
| CC(C)C(=O)c1ccccc1 | inactive |
| CCCO[Si](OCCC)(OCCC)OCCC | inactive |

Each molecule was assayed against Estrogen receptor beta (Homo sapiens) (UniProt Q92731) (assay: OT_ER_ERbERb_0480: Odyssey Thera (OT) 8-hour HEK293T Protein-Complementation Assay for Estrogen Receptor-beta/-beta Homodimer (AID 2283357);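 also: active means signal gain over DMSO baseline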).
Procedure, shortened: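 Fluorescence intensity, nuclear for agonists and nuclear plus cytoplasmic for antagonists, was quantified by laser scanning cytometry versus vehicle after 8 h treatment. The cells were HEK293T stably carrying ER beta LBD fragment-complementation partners.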

Sequence of Estrogen receptor beta (Homo sapiens) (Q92731 whole entry, looked up, the tested form may be a part): as above

| Compound | outcome |
| --- | --- |
| COC(=O)C(C)Oc1ccc(Oc2ncc(C(F)(F)F)cc2Cl)cc1 (centres undefined) | inactive |
| CC(C)(C)C1CCC(O)CC1 (centres undefined) | inactive |
| CCCCCCCCCCO[C@@H]1O[C@H](CO)[C@@H](O)[C@H](O)[C@H]1O | inactive |
| CC(=O)C1C(=O)C=C(C)OC1=O (centres undefined) | inactive |
| CNC(=C[N+](=O)[O-])NCCSCc1ccc(CN(C)C)o1 | inactive |
| NC(=O)c1cccnc1 | inactive |
| [O-]/[N+](=N\O)c1ccccc1 | inactive |
| O=C1OC2(c3ccc(O)cc3Oc3cc(O)ccc32)c2ccccc21 | inactive |
| CCCO[Si](OCCC)(OCCC)OCCC | inactive |

What follows are molecules tested against human Peroxisome Proliferator-activated Receptor alpha (PPARa), PPARA (gene 5465) (UniProt Q07869) (assay: NVS_NR_hPPARa: NovaScreen (NVS) Nuclear Receptor Binding Assay for human Peroxisome Proliferator-activated Receptor alpha (PPARa) (AID 2283359);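 also: activity means loss of TR-FRET signal versus DMSO baseline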).
Procedure, shortened: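 Cell-free TR-FRET binding assay with extracted PPARα protein, read 1 h after dosing. Primary screen in duplicate at 25 uM, with actives retested in concentration series. Loss of signal versus DMSO.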

Sequence of human Peroxisome Proliferator-activated Receptor alpha (PPARa), PPARA (gene 5465) (Q07869 whole entry, looked up): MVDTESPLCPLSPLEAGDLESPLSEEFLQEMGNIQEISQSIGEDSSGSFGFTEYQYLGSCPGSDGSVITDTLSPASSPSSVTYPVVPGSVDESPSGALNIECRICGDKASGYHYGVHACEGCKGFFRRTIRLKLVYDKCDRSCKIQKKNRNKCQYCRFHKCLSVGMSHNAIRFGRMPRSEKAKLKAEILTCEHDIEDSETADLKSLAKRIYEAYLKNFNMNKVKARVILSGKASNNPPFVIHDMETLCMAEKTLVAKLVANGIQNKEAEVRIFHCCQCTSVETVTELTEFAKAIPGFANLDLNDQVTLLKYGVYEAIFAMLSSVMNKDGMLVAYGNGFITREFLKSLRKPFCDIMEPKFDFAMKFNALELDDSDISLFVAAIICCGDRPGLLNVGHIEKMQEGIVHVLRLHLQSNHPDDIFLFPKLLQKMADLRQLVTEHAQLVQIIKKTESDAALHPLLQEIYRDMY

| Compound | outcome | AC50 |
| --- | --- | --- |
| CC/C(=C(\c1ccccc1)c1ccc(OCCN(C)C)cc1)c1ccccc1 | inactive | – |
| O=C(c1ccc(OCCN2CCCCC2)cc1)c1c(-c2ccc(O)cc2)sc2cc(O)ccc12 | – | 6.51 µM (active) and 6.99 µM (active) and 5.41 µM (active) |
| CCCCCCCCCCCCOCCOS(=O)(=O)O | – | 5.08 µM (active) |

What follows are molecules tested against Glucocorticoid receptor (Homo sapiens) (UniProt P04150) (assay: NVS_NR_hGR: NovaScreen (NVS) Nuclear Receptor Binding Assay for human Glucocorticoid Receptor (GR) (AID 2283363);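 as to AC50: activity is loss of specific radioligand binding signal relative to DMSO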).
Procedure, shortened: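 Cell-free radioligand displacement assay on extracted human GR, read 16 h after dosing by filter-based scintillation counting. Screened in duplicate at 25 uM, then concentration series for actives; loss of signal versus DMSO baseline.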

Sequence of Glucocorticoid receptor (Homo sapiens) (P04150 whole entry, looked up): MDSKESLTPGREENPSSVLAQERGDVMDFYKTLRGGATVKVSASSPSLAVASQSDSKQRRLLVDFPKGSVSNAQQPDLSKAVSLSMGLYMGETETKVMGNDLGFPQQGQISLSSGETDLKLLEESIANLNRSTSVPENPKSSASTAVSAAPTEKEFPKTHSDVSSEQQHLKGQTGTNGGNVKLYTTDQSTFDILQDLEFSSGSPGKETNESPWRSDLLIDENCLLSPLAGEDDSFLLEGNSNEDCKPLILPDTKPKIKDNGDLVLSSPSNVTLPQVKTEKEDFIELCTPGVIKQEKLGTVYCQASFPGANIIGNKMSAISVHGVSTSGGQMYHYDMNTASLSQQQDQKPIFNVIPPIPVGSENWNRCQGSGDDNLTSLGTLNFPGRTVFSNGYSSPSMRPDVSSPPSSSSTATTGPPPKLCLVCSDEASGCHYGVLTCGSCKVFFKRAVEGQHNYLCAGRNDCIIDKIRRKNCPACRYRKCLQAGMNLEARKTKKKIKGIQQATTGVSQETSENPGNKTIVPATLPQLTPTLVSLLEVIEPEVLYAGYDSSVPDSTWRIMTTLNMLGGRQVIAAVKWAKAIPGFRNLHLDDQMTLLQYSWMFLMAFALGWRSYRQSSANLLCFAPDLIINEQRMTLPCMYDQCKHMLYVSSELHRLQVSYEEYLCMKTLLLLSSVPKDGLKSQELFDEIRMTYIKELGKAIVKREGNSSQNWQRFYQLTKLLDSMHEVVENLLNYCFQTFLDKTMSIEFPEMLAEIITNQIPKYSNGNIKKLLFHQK

| Compound | AC50 | outcome |
| --- | --- | --- |
| O=S1(=O)CC(Cl)(Cl)C(Cl)(Cl)C1 | 25 µM (active) | – |
| c1ccc2c(c1)-c1ccc3ccc4cccc5cc-2c1c3c45 | – | inactive |
| C=CC(=O)OCC(CO)(COC(=O)C=C)COC(=O)C=C | 4.96 µM (active) | – |
| CC/C(=C(\c1ccccc1)c1ccc(OCCN(C)C)cc1)c1ccccc1 | 3.08 µM (active) and 6.38 µM (active) | inactive |
| O=C(c1ccc(OCCN2CCCCC2)cc1)c1c(-c2ccc(O)cc2)sc2cc(O)ccc12 | 6.7 µM (active) [middle of 4 runs] | – |
| O=C1OC2(c3ccc(O)cc3Oc3cc(O)ccc32)c2ccccc21 | 25 µM (active) | – |
| CC1(C)CC(=O)CC(C)(C)N1 | – | inactive |

The molecules below were run against Nuclear receptor subfamily 1 group I member 2 (Homo sapiens) (UniProt O75469) (assay: NVS_NR_hPXR: NovaScreen (NVS) Nuclear Receptor Binding Assay for human Pregnane X Receptor (PXR) (AID 2283365);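 also: a drop in FRET signal versus DMSO baseline means the compound binds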).
Procedure, shortened: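 Binding was measured by time-resolved fluorescence resonance energy transfer after a 2 h exposure of extracted human PXR protein without cells. Compounds were first tested at 25 uM in duplicate, with concentration series for actives; DMSO defined baseline.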

Sequence of Nuclear receptor subfamily 1 group I member 2 (Homo sapiens) (O75469 whole entry, looked up): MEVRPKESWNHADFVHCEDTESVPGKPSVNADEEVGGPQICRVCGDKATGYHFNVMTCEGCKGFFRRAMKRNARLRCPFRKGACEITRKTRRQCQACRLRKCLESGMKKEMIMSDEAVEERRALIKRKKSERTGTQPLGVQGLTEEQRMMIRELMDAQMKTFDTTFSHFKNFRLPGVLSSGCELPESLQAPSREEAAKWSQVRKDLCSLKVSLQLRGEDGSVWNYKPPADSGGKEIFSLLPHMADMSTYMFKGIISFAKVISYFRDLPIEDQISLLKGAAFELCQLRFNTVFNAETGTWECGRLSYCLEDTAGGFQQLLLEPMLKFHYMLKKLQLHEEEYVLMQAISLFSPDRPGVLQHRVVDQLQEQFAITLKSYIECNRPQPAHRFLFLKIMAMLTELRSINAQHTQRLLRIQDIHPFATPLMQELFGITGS

| Compound | outcome | AC50 |
| --- | --- | --- |
| CN(C)C(=O)Nc1ccccc1 | inactive | – |
| O=C(O)C1=NN(c2ccc(S(=O)(=O)O)cc2)C(=O)C1 | inactive | – |
| C=CC(O)CCCCC (centres undefined) | inactive | – |
| CC/C(=C(\c1ccccc1)c1ccc(OCCN(C)C)cc1)c1ccccc1 | inactive | – |
| CC1=CCC(=C(C)C)CC1 | inactive | – |
| CN(C)C | inactive | – |
| O=C(c1ccc(OCCN2CCCCC2)cc1)c1c(-c2ccc(O)cc2)sc2cc(O)ccc12 | – | 1.7 µM (active) and 3.59 µM (active) and 1.46 µM (active) |
| [O-]/[N+](=N\O)c1ccccc1 | inactive | – |
| NCCN1CCNCC1 | inactive | – |
| CC(C)C(=O)c1ccccc1 | inactive | – |
| CCCCCCCCCCCCOCCOS(=O)(=O)O | – | 25 µM (active) |
| CC(=O)Oc1c(C)c(C)c2c(c1C)CC[C@@](C)(CCC[C@H](C)CCC[C@H](C)CCCC(C)C)O2 | inactive | – |

These molecules were tested on guinea pig Dopamine Transporter (DAT), gene 100714898 (assay: NVS_TR_gDAT: NovaScreen (NVS) Transporter Assay for guinea pig Dopamine Transporter (DAT) (AID 2283369);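 also: active compounds lower bound radioligand signal relative to DMSO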).
Procedure, shortened: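 Test chemicals were incubated 2 h with guinea pig striatal membranes and a radioligand; bound label was separated by filtration and counted. Screening ran at 25 uM, followed by concentration-response testing to a 50 uM maximum.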

| Compound | AC50 |
| --- | --- |
| CC/C(=C(\c1ccccc1)c1ccc(OCCN(C)C)cc1)c1ccccc1 | 3.1 µM (active) |
| CC(C)(O)CCc1ccccc1 | 25 µM (active) |
| O=C(c1ccc(OCCN2CCCCC2)cc1)c1c(-c2ccc(O)cc2)sc2cc(O)ccc12 | 2.14 µM (active) |
| [Cl][Dy]([Cl])[Cl] | 17.4 µM (active) |

Each molecule was assayed against Peroxisome proliferator-activated receptor gamma (Homo sapiens) (UniProt P37231) (assay: NVS_NR_hPPARg: NovaScreen (NVS) Nuclear Receptor Binding Assay for human Peroxisome Proliferator-activated Receptor gamma (PPARg) (AID 2283370)).
Procedure, shortened: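 Fluorescence polarization measures competitive binding to extracted PPARg in a cell-free format. Reading is taken at 2 h; activity is signal loss relative to DMSO. Screening at 25 uM in duplicate preceded confirmatory dose series.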

Sequence of Peroxisome proliferator-activated receptor gamma (Homo sapiens) (P37231 whole entry, looked up): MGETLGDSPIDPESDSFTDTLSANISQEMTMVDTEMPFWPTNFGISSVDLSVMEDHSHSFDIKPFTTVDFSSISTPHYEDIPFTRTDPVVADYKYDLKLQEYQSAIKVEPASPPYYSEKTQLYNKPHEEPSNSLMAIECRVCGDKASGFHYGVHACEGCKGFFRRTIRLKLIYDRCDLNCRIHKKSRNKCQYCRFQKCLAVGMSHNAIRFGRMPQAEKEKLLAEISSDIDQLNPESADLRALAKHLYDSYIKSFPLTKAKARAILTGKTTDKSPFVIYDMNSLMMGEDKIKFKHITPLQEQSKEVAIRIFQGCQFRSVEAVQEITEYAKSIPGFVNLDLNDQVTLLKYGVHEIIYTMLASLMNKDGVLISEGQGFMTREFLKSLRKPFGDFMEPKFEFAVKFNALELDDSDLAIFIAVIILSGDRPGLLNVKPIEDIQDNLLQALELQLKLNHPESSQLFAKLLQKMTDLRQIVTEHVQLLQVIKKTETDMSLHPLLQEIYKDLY

| Compound | outcome | AC50 |
| --- | --- | --- |
| CC(C)(C)C1CCC(O)CC1 (centres undefined) | inactive | – |
| CCCCCCCCCCO[C@@H]1O[C@H](CO)[C@@H](O)[C@H](O)[C@H]1O | inactive | – |
| CC/C(=C(\c1ccccc1)c1ccc(OCCN(C)C)cc1)c1ccccc1 | inactive | – |
| CNC(=C[N+](=O)[O-])NCCSCc1ccc(CN(C)C)o1 | inactive | – |
| CC(C)CCCC(C)(C)O | inactive | – |
| CC1=CCC(=C(C)C)CC1 | inactive | – |
| NC(=O)c1cccnc1 | inactive | – |
| C=C(C)C(=O)OCCC(C)OC(=O)C(=C)C (centres undefined) | – | 20.1 µM (active) |
| [O-]/[N+](=N\O)c1ccccc1 | inactive | – |
| CCCO[Si](OCCC)(OCCC)OCCC | inactive | – |
| O=C(O)c1ccccc1O | inactive | – |
| CC(=O)Oc1c(C)c(C)c2c(c1C)CC[C@@](C)(CCC[C@H](C)CCC[C@H](C)CCCC(C)C)O2 | inactive | – |

These molecules were tested against human Dopamine Transporter (DAT), SLC6A3 (gene 6531) (UniProt Q01959) (assay: NVS_TR_hDAT: NovaScreen (NVS) Transporter Assay for human Dopamine Transporter (DAT) (AID 2283374);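 also: activity means loss of bound radioligand signal relative to DMSO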).
Procedure, shortened: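 Cell-free radioligand displacement binding at human DAT, 1 h after dosing, with filtration and scintillation counting. Primary screen in duplicate at 25 uM, actives then in concentration series. Loss of bound signal versus DMSO scored.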

Sequence of human Dopamine Transporter (DAT), SLC6A3 (gene 6531) (Q01959 whole entry, looked up): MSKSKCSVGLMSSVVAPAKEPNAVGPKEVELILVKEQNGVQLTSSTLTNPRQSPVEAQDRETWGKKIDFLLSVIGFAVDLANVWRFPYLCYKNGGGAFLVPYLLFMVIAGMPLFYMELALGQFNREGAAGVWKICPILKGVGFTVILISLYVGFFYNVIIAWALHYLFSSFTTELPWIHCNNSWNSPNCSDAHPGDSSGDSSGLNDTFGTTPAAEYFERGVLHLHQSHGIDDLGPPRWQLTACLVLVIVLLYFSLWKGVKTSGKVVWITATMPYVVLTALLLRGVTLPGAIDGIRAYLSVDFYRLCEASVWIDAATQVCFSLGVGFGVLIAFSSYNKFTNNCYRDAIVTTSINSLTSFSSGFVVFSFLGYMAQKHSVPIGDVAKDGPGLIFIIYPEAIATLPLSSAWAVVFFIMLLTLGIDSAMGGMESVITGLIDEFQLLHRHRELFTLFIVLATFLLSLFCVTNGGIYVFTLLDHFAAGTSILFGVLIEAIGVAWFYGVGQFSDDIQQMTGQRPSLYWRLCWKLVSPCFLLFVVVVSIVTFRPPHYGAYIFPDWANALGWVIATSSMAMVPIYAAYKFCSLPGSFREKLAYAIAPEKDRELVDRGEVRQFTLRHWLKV

| Compound | AC50 | outcome |
| --- | --- | --- |
| CC/C(=C(\c1ccccc1)c1ccc(OCCN(C)C)cc1)c1ccccc1 | 6.98 µM (active) | – |
| CC(C)(O)CCc1ccccc1 | – | inactive |
| O=C(c1ccc(OCCN2CCCCC2)cc1)c1c(-c2ccc(O)cc2)sc2cc(O)ccc12 | 1.76 µM (active) | – |
| CCC(=O)OCC=Cc1ccccc1 | 29.2 µM (active) | – |
| CCOC(=O)C=Cc1ccccc1 | – | inactive |

Each molecule was assayed against human Norepinephrine Transporter (NET), SLC6A2 (gene 6530) (UniProt P23975) (assay: NVS_TR_hNET: NovaScreen (NVS) Transporter Assay for human Norepinephrine Transporter (NET) (AID 2283377);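 as to AC50: displacement of radioligand from human NET seen as loss of scintillation signal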).
Procedure, shortened: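 Cell-free radioligand binding using CHO-derived membrane protein expressing human NET, read by filter scintillation counting 1 h after dosing; loss of signal vs DMSO. Initial duplicate screen at 25 uM, actives retested in concentration series.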

Sequence of human Norepinephrine Transporter (NET), SLC6A2 (gene 6530) (P23975 whole entry, looked up): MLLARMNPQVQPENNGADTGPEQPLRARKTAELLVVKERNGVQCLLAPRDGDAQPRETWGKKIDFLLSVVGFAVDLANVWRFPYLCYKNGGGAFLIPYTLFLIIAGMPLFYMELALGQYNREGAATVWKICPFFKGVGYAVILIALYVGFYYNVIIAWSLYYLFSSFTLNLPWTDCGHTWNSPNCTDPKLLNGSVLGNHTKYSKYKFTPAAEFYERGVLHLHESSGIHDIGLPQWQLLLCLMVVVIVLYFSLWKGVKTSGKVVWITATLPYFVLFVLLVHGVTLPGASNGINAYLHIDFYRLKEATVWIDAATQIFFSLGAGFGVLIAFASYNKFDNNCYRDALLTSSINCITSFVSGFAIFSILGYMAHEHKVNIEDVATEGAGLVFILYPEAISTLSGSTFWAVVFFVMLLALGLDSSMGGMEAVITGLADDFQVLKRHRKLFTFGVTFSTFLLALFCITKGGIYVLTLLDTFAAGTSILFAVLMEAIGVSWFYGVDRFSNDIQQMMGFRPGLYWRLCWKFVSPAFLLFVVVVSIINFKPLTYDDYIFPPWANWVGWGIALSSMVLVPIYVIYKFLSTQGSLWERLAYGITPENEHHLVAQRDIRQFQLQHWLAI

| Compound | AC50 | outcome |
| --- | --- | --- |
| CC/C(=C(\c1ccccc1)c1ccc(OCCN(C)C)cc1)c1ccccc1 | 3.85 µM (active) | – |
| Cc1cc(O)c(C)c(C)c1O | – | inactive |
| O=C(c1ccc(OCCN2CCCCC2)cc1)c1c(-c2ccc(O)cc2)sc2cc(O)ccc12 | 0.366 µM (active) | – |
| C=C(C)C(N)=O | – | inactive |
| O=C1OC2(c3ccc(O)cc3Oc3cc(O)ccc32)c2ccccc21 | – | inactive |
| CCOC(=O)C=Cc1ccccc1 | 25 µM (active) | – |
